Assay outcomes (PubChem)
RORg inh: qHTS for inhibitors of ROR gamma transcriptional activity | Nuclear receptor ROR-gamma (Mus musculus), P51450 | Drosophila S2 Gal4-RORgamma UAS-luciferase reporter, 20 h | Potency, µM (doses to about 53.6 µM), inactives show at the highest dose activity change, negative = inhibition, usual class: inhibitors | 5.4% of 310,000 active | AID 2551, 2010; also: potency is read from the fitted curve at half-maximal effect; nearly all actives have a fitted effect of over 60% in size
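Luciferase reporter read in Schneider cells carrying Gal4-RORγ (mouse) and UAS-Photinus luciferase; cells given compound 1 h before 700 uM copper sulfate induction, then incubated 20 h at ambient temperature.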
ELG1 DNA repair: qHTS screen for small molecules that inhibit ELG1-dependent DNA repair in human embryonic kidney (HEK293T) cells expressing luciferase-tagged ELG1. HEK293T ELG1-luciferase reporter, luminescence, 16 h; DNA damage induced by 5-fluorouridine. Potency, µM (highest dose often 46.1 µM), inactives show at the highest dose activity change, negative = inhibition, usual class: inhibitors. 2.3% of 330,000 active; also: potency is read from the fitted curve at half-maximal effect; nearly all actives have a fitted effect of over 55% in size
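Overnight (16 hr) co-exposure of 2,000 cells/well to 5-fluorouridine and compound at 37 °C preceded detection. Luciferase was quantified via ONE-Glo luminescence; loss of signal denotes inhibition.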
TSHR antag: Antagonists of the Thyroid Stimulating Hormone Receptor: HTS campaign; Thyrotropin receptor (Homo sapiens), P16473; TSHR-expressing cells, TSH-stimulated cAMP HTRF, 2 h; stronger effect = lower value; activity change, negative = inhibition, % at 11.5 µM; 0.2% of 330,000 active; AID 504810, 2011;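 active = activity change below a set negative limit, meaning inhibition stronger than a set level, cut at about -70% in these data; inconclusive = activity change between two set negative limits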
Target sequence (P16473 whole entry, looked up): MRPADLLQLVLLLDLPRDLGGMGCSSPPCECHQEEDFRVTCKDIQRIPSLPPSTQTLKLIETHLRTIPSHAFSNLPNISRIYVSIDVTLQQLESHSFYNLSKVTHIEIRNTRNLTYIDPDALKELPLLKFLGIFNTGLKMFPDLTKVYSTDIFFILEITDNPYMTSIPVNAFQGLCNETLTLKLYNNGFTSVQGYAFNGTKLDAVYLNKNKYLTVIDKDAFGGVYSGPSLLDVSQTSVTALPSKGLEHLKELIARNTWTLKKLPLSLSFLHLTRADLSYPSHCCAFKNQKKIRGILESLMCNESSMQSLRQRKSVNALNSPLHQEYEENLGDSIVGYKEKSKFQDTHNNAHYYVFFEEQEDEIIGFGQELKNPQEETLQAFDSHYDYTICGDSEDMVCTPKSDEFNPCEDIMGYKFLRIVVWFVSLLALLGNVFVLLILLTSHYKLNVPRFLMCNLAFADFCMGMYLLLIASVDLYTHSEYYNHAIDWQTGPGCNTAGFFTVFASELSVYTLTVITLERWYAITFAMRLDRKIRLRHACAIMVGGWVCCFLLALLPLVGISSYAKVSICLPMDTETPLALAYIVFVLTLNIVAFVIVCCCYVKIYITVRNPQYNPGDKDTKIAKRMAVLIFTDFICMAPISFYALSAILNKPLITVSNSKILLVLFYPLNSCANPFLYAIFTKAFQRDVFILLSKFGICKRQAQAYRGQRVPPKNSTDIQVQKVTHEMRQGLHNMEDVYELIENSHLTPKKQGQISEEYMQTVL
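TSHR-expressing cells, 200/well, pre-treated with compound, then stimulated with EC80 TSH (4nM final) for 2 hours at 37 deg C. cAMP measured by competitive HTRF: anti-cAMP cryptate antibody in lysis buffer plus cAMP-d2, read after 30 minutes at room temperature.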
Gal4-VP16 FLuc: VP16 counterscreen qHTS for inhibitors of ROR gamma transcriptional activity; Drosophila S2 Gal4-VP16 UAS-luciferase, luminescence, 20 h; Potency, µM (highest dose often 53.6 µM), for inactives: at the top dose activity, negative = inhibition, usual class: inhibitors; 3.5% of 310,000 active; AID 2546, 2010;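 also: Gal4-VP16 expression switched on by copper sulfate through the metallothionein promoter; potency is read from the fitted curve at half-maximal effect; nearly all actives have a fitted effect of over 50% in size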
FBPA coupling cs: qHTS Assay for Inhibitors of Fructose-1,6-bisphosphate Aldolase from Giardia Lamblia: Coupling assay counterscreen | 0.67% of 290,000 active | activity change, negative = inhibition, % at 58.2 µM, hits read low | coupling enzyme system counterscreen, AmpLite Red fluorescence; in the data active = activity change below about -30%
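Final compound at 57.5 uM, incubated 10 min at RT with coupling enzyme reagent (glyceraldehyde-3-phosphate), then 20 min with substrate and AmpLite Red detection. Fluorescence read at 525/598 nm; tests interference with the coupling assay, not aldolase inhibition.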
The depositor's hits bear a star; ? = inconclusive; · = no result given. Compounds with a hit are over-represented: about 8% of the library has one in this group of screens. Unless noted, calls follow the shape of the dose curve; as a rule, active = well fitted curve in the direction sought with a large enough effect; inconclusive = small, poorly fitted or top-dose-only effect, or another doubt; inactive = no such curve, though single readings can be large; an effect the other way counts as inactive or inconclusive. % is scaled to controls: 0 for no effect and ±100 for the full control effect.

SMILES	RORg inh	ELG1 DNA repair	TSHR antag	Gal4-VP16 FLuc	FBPA coupling cs
CC(C)c1ccc(/C=N/n2c(COc3ccccc3)n[nH]c2=S)cc1	?	3%	-11	10µM*	2
COCCn1c(SCc2ccc(F)cc2)nc2c1c(=O)[nH]c(=O)n2C	-3%	-2%	0	5%	-4
Clc1ccc(-c2cn(-c3ccccc3)c3[n+]2CCS3)cc1	-13%	-12%	0	-4%	1
O=C(NCC1CCCN1S(=O)(=O)c1cccs1)c1cccc(Cl)c1 (stereo unspecified)	·	-5%	-18	·	·
O=c1ncccn1[C@@H]1O[C@H](CO)[C@@H](O)[C@H]1O	-6%	·	·	-3%	0
CCCCCCCCCCCCC/C=C/C(O)C(COP(=O)(O)OCCN)NC(=O)CCCCCCCCCCCCCCCCC (stereo unspecified)	-13%	·	·	-3%	1
CC(=O)c1cccc(NC(=S)NC(=O)c2ccc(Cl)cc2)c1	7.1µM*	?	0	8.9µM*	2
Cc1cc(N/N=C/c2ccc(N(C)C)cc2)nc(NCc2ccccc2)n1	-28%	?	-3	-3%	2
CCc1nnc(NC(=O)CSc2nnc(COc3ccccc3C)o2)s1	11µM*	18%	9	?	2
COc1ccccc1-n1c(Cc2cccs2)n[nH]c1=S	10µM*	29%	1	-17%	1
CCn1cnc2sc(C(=O)N3CCN(Cc4ccc5c(c4)OCO5)CC3)c(C)c2c1=O	-10%	?	1	-10%	0
Cc1cc(Cl)n2c(nc3cc(F)c(F)cc32)c1C#N	4.5µM*	?	-73*	7.1µM*	0
COc1ccccc1NC(=S)N(Cc1ccccc1)Cc1ccccn1	11µM*	0%	8	?	7
COCCCn1c(=S)[nH]c2sc3c(c2c1=O)CCCC3	0.79µM*	0%	-3	1µM*	1
Cc1cccc(-n2[nH]c3c4c(ccc3c2=O)C(=O)c2ccccc2C4=O)c1	-27%	-16%	-4	-5%	3
Cc1cc(C)n(-c2cc(N3CCN(C(=O)c4cccc(F)c4)CC3)ccc2[N+](=O)[O-])n1	?	21µM*	37	-2%	-2
S=c1[nH]nc(-c2cc(-c3ccccc3)n[nH]2)n1/N=C/c1c(Cl)cccc1Cl	?	?	-12	-10%	0
CCNC(=O)NC(=O)COC(=O)CCCc1nc2ccccc2s1	-12%	11%	-2	0%	-6
COc1ccc(CCN2CC(C(=O)NCCCn3nc(C)cc3C)CCC2=O)cc1 (stereo unspecified)	-37%	19%	20	4%	·
COc1cc2c(cc1OC)C(c1ccc(-c3ccccc3Cl)o1)=NCC2	11µM*	?	-17	11µM*	-2
